The structures appear in SMILES notation. Records with an inconclusive call do not appear. A number with no mark means an inactive call. The source made the active and inactive calls. Calls come from the whole dose curve; as a rule, active = well fitted inhibition curve with a large enough effect; inconclusive = small, poorly fitted or top-dose-only effect; inactive = flat fitted curve, though single readings scatter. Where a SMILES comes first, the peptide text is derived from it. [ ]: non-standard residue; d: D form. Hyp = O=C(O)[CH]1C[CH](O)CN1; Phe(ol) = N[CH](CO)Cc1ccccc1; Iva = CC[C](C)(N)C(=O)O; Aib = CC(C)(N)C(=O)O

For assay [1], the system named is HEK293. Description: Cytotoxic Profiling of Annotated Libraries Using Quantitative High-Throughput Screening (AID 1296008). For max response: % is set by controls: 0 for no effect and ±100 for the full control effect. Note: potency is the fitted concentration of half-maximal effect. Conditions: Five cell lines viability, CellTiter-Glo ATP luminescence, 48-72 h; max response: active compounds read low. The gist of the method:
(§1)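 Compounds were pin-transferred onto cells and incubated 48 or 72 hr at 37 degree Celsius, 95% humidity. CellTiter-Glo was added, plates sat 10 min at room temperature, then ATP-coupled luminescence was imaged as the viability read-out.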
For orientation: Cellular ATP, detected with luciferase, serves as a proxy for viable cell number.

In assay [2] the test system is NIH3T3. Described as above. The following applies: Five cell lines viability, CellTiter-Glo ATP luminescence, 48-72 h; max response: active compounds read low. An outline of the steps:
as §1

The subject of assay [3] is HaCat. The description is as above. Conditions: Five cell lines viability, CellTiter-Glo ATP luminescence, 48-72 h; max response: active compounds read low. The gist of the method:
as §1

In assay [4] the test system is KB-3-1. The description is as above. Conditions: Five cell lines viability, CellTiter-Glo ATP luminescence, 48-72 h; max response: active compounds read low. An outline of the steps:
as §1

The test system of assay [5] is HACAT. Put plainly: qHTS assay to identify novel small-molecules to repurpose for Merkel cell carcinoma treatment (AID 1296009). The following applies: MCC and control cell lines, CellTiter-Glo viability, 72 h; at 44.8 µM (top of the series) unless noted. An outline of the steps: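 qHTS format: cells treated with library compounds in DMSO across 8 (NPC) or 11 (MIPE) concentrations. Readout after 72 hr at 37 degree celsius was CellTiter-Glo luminescence.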
Note: nearly all actives have a fitted effect of over 60% in size.

With `CC(C)(C)Oc1ccc(OCC2Cc3ccccc3CN2C(=O)c2cccc3ccccc23)cc1` (stereo not given), the Potency in assay [1] is 13 µM (active). In addition, the max response in assay [2] was -2.51%.
With `Cc1cn(CCN2CCN(c3ccccc3-c3cc(C#N)cc(C(=O)NCCCN4CCCC4)c3)CC2)c2ccccc12`, the Potency was 14.8 µM (active) in assay [1] and 16.6 µM (active) in assay [2].
`C=C1C(=O)O[C@@H]2C3=C(C)CCC[C@]3(C)CC[C@@]12O`: the Potency was 8.2 µM (active) in assay [1] and 14.6 µM (active) in assay [2].
Take `COc1ccc(S(=O)(=O)n2cnc3cc(C)c(C)cc32)cc1`: the max response in assay [3] was -14.6%; in assay [4], -13.8%.
As to `Cc1sc2c(c1C)C(c1ccc(Cl)cc1)=N[C@@H](CC(=O)Nc1ccc(OCCOCCOCCOCCNc3cccc4c3C(=O)N(C3CCC(=O)NC3=O)C4=O)cc1)c1nnc(C)n1-2` (stereo not given in full), the Potency in assay [1] was 0.0447 µM (active). For the same compound, the max response in assay [2] is -54%.
Regarding `COc1cc([C@H]2O[C@H](c3cc(OC)c4c(c3)OCO4)[C@H](C)[C@H]2C)cc(OC)c1OC`, the Potency in assay [1] was 0.893 µM (active). Further, the call in assay [3] was inactive. Besides, the outcome in assay [5] is “inactive [at 17.4 µM]”.
In the case of `C/C=C(\C)C(=O)O[C@H]1C=CC(=O)O[C@H]1/C=C/[C@@H](O)[C@H](C)O`, in assay [3], the max response was -16.7%.
With `CC(C)CCNC(=O)c1ccc2c(c1)nc(Nc1n[nH]c3ccc(-c4ccccc4OC(F)(F)F)cc13)n2C1CCC(O)CC1` (stereo not given), the Potency in assay [1] is 9.2 µM (active). Moreover, the compound was called inactive in assay [3] and in assay [5].
On to `Cn1cc(-c2cnn3c(N)c(Br)c(C4CCCNC4)nc23)cn1` (stereo not given), for which the Potency is 1.03 µM (active) in assay [1] and 6.51 µM (active) in assay [2].
`C=C1CO[C@@]2(O[C@H]3CC4C5CC=C6C[C@@H](O)C[C@@H](O[C@@H]7OC[C@H](O)[C@H](O[C@@H]8OC[C@@H](O)[C@H](O)[C@H]8O)[C@H]7O[C@@H]7O[C@@H](C)[C@H](OC(C)=O)[C@@H](OC(C)=O)[C@H]7OC(C)=O)[C@]6(C)C5CC[C@]4(C)[C@@H]3[C@@H]2C)[C@@H](O)[C@H]1OC1OC(C)C(O)C(O)C1O` (stereo not given in full): the max response in assay [1] is -19.9%. Besides, the outcome in assay [3] and in assay [2] was inactive. Further, the outcome in assay [5] was “inactive [at 9.27 µM]”.
Turning to `CCC(C)(NC(=O)C(CCC(N)=O)NC(=O)C1CC(O)CN1C(=O)C(C)(C)NC(=O)C(C)(C)NC(=O)C(CC(C)C)NC(=O)CNC(=O)C(NC(=O)C(C)(C)NC(=O)C(C)(C)NC(=O)C(C)(C)NC(=O)C(Cc1ccccc1)NC(C)=O)C(C)C)C(=O)N1CC(O)CC1C(=O)NC(C)(C)C(=O)NC(CO)Cc1ccccc1` (stereo not given) (Ac-F[Aib][Aib][Aib]VGL[Aib][Aib][Hyp]Q[Iva][Hyp][Aib][Phe(ol)]; configuration not given here), the max response in assay [1] is -14.6%; in assay [2], 2.9%. The call in assay [3] was inactive. In addition, the outcome in assay [5] is “inactive [at 9.27 µM]”.
Consider `Cn1cc(-c2cnn3c(N)c(Br)c([C@@H]4CCCNC4)nc23)cn1`, for which the Potency in assay [1] was 1.16 µM (active); in assay [2], 2.06 µM (active).
In the case of `CC#C[C@@H](CC(=O)O)c1ccc(OCc2cccc(-c3ccc(C(F)(F)F)cc3)c2)cc1`, the max response is -75.8% in assay [3] and -14.7% in assay [4].
Regarding `Clc1ccc(Nc2nc3ccccc3c3nc(C4CCCCC4)[nH]c23)cc1Cl`, the values for the Potency in assay [1] and in assay [2] were 11.6 µM (active) and 20.6 µM (active), respectively.
For `Cc1cn2cc(C(=O)N(C)CCO)cc(NC3CCOc4cccc(C)c43)c2n1` (stereo not given), the max response in assay [3] is -18.4%. The compound was called inactive in assay [4].
In the case of `CNC(=O)COC(=O)N1CCC(CCc2ccc(Cl)cc2)CC1`, the Potency in assay [1] was 14.6 µM (active). Moreover, the call in assay [3] and in assay [5] was inactive. In assay [2], the max response is -13%.
Take `C[C@H]1CC[C@@]2(OC1)O[C@H]1CC3[C@@H]4CC[C@@H]5C[C@@H](O[C@@H]6O[C@H](CO)[C@@H](O[C@@H]7O[C@H](CO[C@@H]8OC[C@@H](O)[C@H](O)[C@H]8O)[C@@H](O[C@@H]8O[C@H](CO)[C@H](O)[C@H](O)[C@H]8O)[C@H](O)[C@H]7O)[C@H](O)[C@H]6O)CC[C@]5(C)C4CC[C@]3(C)[C@H]1[C@@H]2C` (stereo not given in full): the max response in assay [3] was -10.6%. For the same compound, the outcome in assay [4] was inactive.
Turning to `O=C(O)c1ccc(N2C(=O)/C(=C/c3ccc(-c4ccc([N+](=O)[O-])cc4)o3)C=C2c2ccccc2)cc1`, the max response in assay [1] was -3.48%. Also, the compound was called inactive in assay [3] and in assay [5].
As for `C[C@H](CN(C)C)Oc1nc(Nc2cc3cccc(Cl)c3cn2)cnc1C#N`, the results for the Potency in assay [1] and in assay [2] were 1.3 µM (active) and 2.06 µM (active), respectively.
The corresponding values for `CCCC(CCC)C(=O)Nc1ccn([C@@H]2O[C@H](CO)[C@@H](O)C2(F)F)c(=O)n1` are 6.51 µM (active) and 4.11 µM (active).
Take `Fc1ccc(-n2cc(CCCCN3CCC4(CC3)OCc3ccccc34)c3ccccc32)cc1`: the Potency was 18.4 µM (active) in assay [1] and 16.4 µM (active) in assay [2].

These data come from PubChem BioAssay (NCATS).
